This assay deals with E. coli BW25113 marRABp lux reporter. Kind of assay: promoter activity interaction Z-score (Lux/OD deviation from empty-vector control); higher = stronger promoter induction by the compound. On the procedure: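 E. coli BW25113 (wild type or ΔmarA/ΔsoxS/Δrob) carrying pTU175 luxCDABE promoter reporters was grown in LB in 384-well plates at 37°C with each of 94 compounds at 4 two-fold concentrations, in biological duplicates. Luminescence and OD600 were read every 30 min for 12 h and integrated as AUC over 8 h (0-8 h WT, 1-9 h mutants). Lux AUC was divided by OD AUC; the interaction score is the residual of a Huber robust fit of each promoter against the empty-vector control, then Z-transformed per promoter.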

± gives the standard deviation of the averaged measurements.

Turning to `Cc1ncc([N+](=O)[O-])n1CCO` [Metronidazole], the “promoter activity interaction Z-score” value by setting is: (0.11 µg/ml, genetic background: wild type) 0.18 ± 0.22; (0.11 µg/ml, genetic background: ΔmarA) -0.0383 ± 0.16; (0.11 µg/ml, genetic background: Δrob) -0.0923 ± 0.23; (0.11 µg/ml, genetic background: ΔsoxS) -0.209 ± 0.08; (0.21 µg/ml, genetic background: wild type) 0.0869 ± 0.33; (0.21 µg/ml, genetic background: ΔmarA) -0.213 ± 0.16. Further, the “promoter activity interaction Z-score” value is 0.0389 ± 0.047 (0.21 µg/ml, genetic background: Δrob); 0.0145 ± 0.012 (0.21 µg/ml, genetic background: ΔsoxS); -0.113 ± 0.25 (0.43 µg/ml, genetic background: wild type); 0.07 ± 0.011 (0.43 µg/ml, genetic background: ΔmarA); 0.119 ± 0.23 (0.43 µg/ml, genetic background: Δrob); -0.0739 ± 0.18 (0.43 µg/ml, genetic background: ΔsoxS). Moreover, the “promoter activity interaction Z-score” value by setting is: (0.86 µg/ml, genetic background: wild type) 0.0285 ± 0.35; (0.86 µg/ml, genetic background: ΔmarA) 0.0853 ± 0.054; (0.86 µg/ml, genetic background: Δrob) 0.0343 ± 0.03; (0.86 µg/ml, genetic background: ΔsoxS) -0.0303 ± 0.042.

As for `C[C@H](CCC(=O)O)[C@H]1CC[C@H]2[C@@H]3CC[C@@H]4C[C@H](O)CC[C@]4(C)[C@H]3CC[C@]12C` [Lithocholic acid], the “promoter activity interaction Z-score” value by setting is: (23.5 µg/ml, genetic background: wild type) 0.0125 ± 0.049; (23.5 µg/ml, genetic background: ΔmarA) 0.215 ± 0.24; (23.5 µg/ml, genetic background: Δrob) 0.171 ± 0.16; (23.5 µg/ml, genetic background: ΔsoxS) -0.00159 ± 0.033; (47.1 µg/ml, genetic background: wild type) 0.0767 ± 0.14; (47.1 µg/ml, genetic background: ΔmarA) 0.199 ± 0.2. The “promoter activity interaction Z-score” value (47.1 µg/ml, genetic background: Δrob) turned out to be 0.159 ± 0.08; the “promoter activity interaction Z-score” value (47.1 µg/ml, genetic background: ΔsoxS) is 0.29 ± 0.41; the “promoter activity interaction Z-score” value (94.1 µg/ml, genetic background: wild type) was -0.14 ± 0.0041; the “promoter activity interaction Z-score” value (94.1 µg/ml, genetic background: ΔmarA) was -0.0736 ± 0.21; the “promoter activity interaction Z-score” value (94.1 µg/ml, genetic background: Δrob) is 0.0252 ± 0.008; the “promoter activity interaction Z-score” value (94.1 µg/ml, genetic background: ΔsoxS) was -0.23 ± 0.21. Moreover, the “promoter activity interaction Z-score” value reads like this: (188.3 µg/ml, genetic background: wild type) -0.189 ± 0.024; (188.3 µg/ml, genetic background: ΔmarA) 0.0134 ± 0.26; (188.3 µg/ml, genetic background: Δrob) 0.123 ± 0.086; (188.3 µg/ml, genetic background: ΔsoxS) 0.0918 ± 0.55.
